PERK inhibitor: inhibitors of human PERK kinase; Q9NZJ5; CHO PERK-DD fusion, SEAP luminescence translation reporter; inhibition, % at 5.6 µM; hit rate 0.17% among 220,000; AID 1416;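 active means inhibition above the mean inhibition of all tested compounds plus 3 SD, set separately per screening campaign, cut at about 2.9% in these data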;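 further: PERK kinase domain activated by AP20187 dimerizer at 100 nM; 0% = DMSO with dimerizer and 100% = rapamycin at 8.4 µM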
GRK2 inh: blocks RNA aptamer binding to human GRK2 | P25098 | bead flow cytometry, FAM-aptamer displacement from GRK2 | inhibition of aptamer binding, % at 10 µM | hit rate 0.59% among 330,000 | AID 488847;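 active means inhibition of aptamer binding above 40%, roughly 3 SD of noise, on plates passing a quality check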;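 further: median bead fluorescence of bound FAM aptamer so fluorescent compounds give negative values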
eIF4H inh: inhibitors of RNA binding by human eIF4H; Q15056; eIF4H fluorescence polarization binding assay; inhibition, % at 35 µM; hit rate 0.94% among 290,000; AID 2012;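 further: calls also rest on retests at 20 µM and on dose response follow-up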
PABP polyA inh: blocks human PABP binding to poly(A) RNA; hit rate 1% among 290,000; P11940; AID 2014; fluorescence polarization; inhibition, % at 35 µM;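 further: calls also rest on retests at 20 µM and on dose response follow-up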
MLLE-PAM2 inh: inhibitors of microRNA-mediated deadenylation, human PABP1 MLLE binding; hit rate 0.36% among 360,000; AID 588489; GST-MLLE / FITC-PAM2 fluorescence polarization; inhibition, % at 20 µM; in the data active means inhibition above about 35%, passing the limit was not always enough;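 further: plate controls were DMSO wells with GST-MLLE for no effect and wells lacking GST-MLLE protein for full effect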
The depositor's hits bear a star; ? = inconclusive; . = not tested or not shown. In the library only some 1.9% were active in any assay of this set; here they are far more common. Unless noted, how the calls were made is not given here.

SMILES | PERK inhibitor | GRK2 inh | eIF4H inh | PABP polyA inh | MLLE-PAM2 inh
CCOCCCn1c(=NC(=O)c2cccs2)c(C#N)cc2c(=O)n3cccc(C)c3nc21 | 0 | 8 | 55 | 34* | 124
COC(=O)C(N)CCCCN (stereo not given) | . | 0 | . | . | 7
CCOc1ccccc1NC(=O)CSc1nc(N)c(C#N)cc1C#N | 1 | 2 | 12 | -6 | -10
CN1CCN(C(=S)NC(=O)c2ccc(S(=O)(=O)N3CCOCC3)cc2)CC1 | 3 | 0 | -6 | -1 | 40*
COc1ccc(Cc2nnc(SC)n2-c2ccc(F)cc2)cc1OC | . | . | . | . | -21
CCn1c(CSc2nccn2C)nc2cc(C(=O)O)ccc21 | 2 | 0 | 115* | 126* | 51*
COc1ccccc1CNC(=O)/C=C/c1ccc(S(=O)(=O)NCc2ccco2)cc1 | 0 | 62* | -7 | -8 | -13
O=C1C(Nc2ccccc2)=C(N2CCCCC2)C(=O)c2ccccc21 | 0 | 1 | 4 | -2 | 25
Cc1cc(C(C)C)n2c(nc3ccccc32)c1C#N | 1 | 1 | -1 | 6 | .
COc1ccccc1-c1csc(C(O)c2cccc(Cl)c2)n1 (stereo not given) | . | . | . | . | -6
COc1cc2cc3c(N)c(C(=O)Nc4sc(C)c(C)c4C#N)sc3nc2cc1OC | 0 | 0 | 89* | 71* | -33
Cc1ccc(C(=O)Nc2nc(C)c(C(=O)N(C)C)s2)o1 | . | 1 | -8 | 8 | -7
CCN(CC(=O)Nc1c(F)cccc1F)C(=O)c1ccc(C(=O)c2ccccc2)cc1 | . | 13 | . | . | 0
O=C(c1cc(-c2ccccc2O)on1)N1CCCCCC1 | . | 1 | -21 | 9 | 5
CC(C)(C)c1ccc(NC(=O)c2ccc3c(c2)S(=O)(=O)c2ccccc2C3=O)cc1 | . | 0 | . | . | 2
Cc1nnc(N/N=C\c2ccc(-c3cccc(C(=O)O)c3)o2)n1N | 1 | 88* | 0 | 3 | -2
Cc1sc2ncnc(OCC(=O)N3CCN(C(=O)c4ccco4)CC3)c2c1C | 0 | 0 | -1 | 2 | 16
CCCCCCCn1c2c(c(=N)c3ccccc31)CCC2 | 0 | 0 | -4 | 62* | -99
CC(C)(C)c1ccc(C(=O)O[C@H]2[C@H](Cc3ccccc3)NS(=O)(=O)[C@H]3C[C@@H]4C=C[C@]23O4)cc1 | . | 0 | . | . | 5
COc1ccc(OCc2nnc(SCC(=O)Nc3nnc(C4CC4)s3)n2C)cc1 | . | 0 | 17 | 5 | -9
CNc1cc(C)nc(N2CCOCC2)n1 | 0 | 0 | 92* | 39 | 3
COc1cc2ccccc2cc1C(=O)NC(=S)Nc1cccc(C(=O)O)c1 | 1 | 1 | -2 | 13 | 40*
O=C(CSc1nc2nn(-c3ccccc3)c(=O)c-2c2n1CCCCC2)Nc1ccc(F)c(F)c1 | . | 1 | . | . | 11
CC1=CC(C)C(C[N+]2(C)CCCCC2)C(C)C1 (stereo not given) | 0 | 0 | 9 | 61* | -118
Cc1c(C(=O)Nc2ccccc2)cnn1-c1ccccc1 | . | 3 | . | . | 12
SMILES | PERK inhibitor | GRK2 inh | eIF4H inh | PABP polyA inh | MLLE-PAM2 inh
COc1cccc(C(=O)N2CCN(Cc3ccc(OC)cc3OC)CC2)c1 | . | 0 | 16 | 6 | -3
NS(=O)(=O)c1ccc(CCNc2ccn3nc(-c4ccc(OCCN5CCOCC5)cc4)cc3n2)cc1 | . | . | . | . | -9
CCCS(=O)(=O)NC(=O)C1(C)CCN(C(=O)c2cccc(C(F)(F)F)c2)C1 (stereo not given) | . | . | . | . | 8
Cc1ccc(-c2nnc(SCC(=O)n3c4c(c5ccccc53)CCCC4)o2)cc1 | 3.0* | 0 | -6 | -6 | .
CCOC(=O)N1CCC(NC(=O)c2ccc3c(c2)N(CC)CCS3)CC1 | 0 | 0 | . | . | 38*
Cn1nnc(NC(=S)NC(=O)c2cccc3c(Br)cccc23)n1 | . | 0 | -13 | -4 | 40*
CC(=O)NCCNc1nc2cc(-c3cscc3C)sc2c(=O)n1C | . | . | . | . | -12
COc1ccc(S(=O)(=O)N(C)C[C@H]2OCc3cn(nn3)CCCC(=O)N([C@@H](C)CO)C[C@@H]2C)cc1 | . | . | . | . | 1
Cc1c(NC(=S)NC(=O)c2ccc(COc3ccccc3)cc2)cccc1C(=O)O | . | 0 | 8 | 14 | 39*
COc1ccc(CNC(=O)CSc2nc(-c3ccccc3)cc(-c3cccs3)c2C#N)cc1 | 0 | 0 | 0 | -2 | 16
Cc1nnc2sc(SCc3ccc(Br)cc3)nn2c1=O | 0 | 0 | -5 | -4 | 5
NC(=O)c1c(NC(=O)CSc2nnc(-c3ccco3)n2-c2ccccc2)sc2c1CCC2 | 0 | 16 | 87* | 86* | -9
O=C(c1ccc(NC(=O)C(c2ccccc2)c2ccccc2)cc1)c1ccc(C(=O)O)c(C(=O)O)c1 | . | 1 | 78* | 61* | 13
S=C(Sc1ccc(Cl)cc1)Sc1ccc(Cl)cc1 | 2 | 0 | 0 | 3 | .
CC1(OC(=O)CCc2ccccc2)C(=O)C=C2C=C(c3ccc(C#N)cc3)N(C(CO)CO)C=C2C1=O (stereo not given) | . | 1 | 45 | 26 | 25
CCCCn1c(CCC(=O)O)nc2cc(S(=O)(=O)N(CC)CC)ccc21 | 1 | 5 | 48 | 21 | -22
Cn1cc(/C=N/NC(=O)c2cc3cc(Br)ccc3o2)c2ccccc21 | 0 | 2 | 20 | 36 | -95
COc1ccc(Cl)cc1C(=O)O/N=C(\N)c1ccccn1 | . | 0 | 4 | 1 | -1
CCOc1ccc(NC(=O)CN(C)C(=O)CSC(C)C(=O)Nc2cc(C)on2)cc1OCC (stereo not given) | . | 0 | 35 | 55* | -5
Cc1cccn2c(=O)c3cc(C(=O)NCCCn4ccnc4)n(C)c3nc12 | 0 | 0 | 91* | 67* | 15
Cc1ccc(N2NC(=O)/C(=C/c3ccc(-c4ccc(Cl)c(C(=O)O)c4)o3)C2=O)cc1C | 2 | 0 | 1 | 13 | -11
COC(=O)c1ccc(=O)c2nc3/c(=C/O)c(O)cc(=O)c3[nH]c12 | 0 | 67* | 85* | 100* | 6
C=CCn1c(=O)/c(=C2/Sc3ccccc3N2CC)s/c1=C1/C(=O)NN=C1C | 0 | 42* | ? | 47 | .
c1ccc(Cc2nn3c(-c4ccncc4)nnc3s2)cc1 | 0 | 4 | 4 | 1 | 38*
COc1cc2ccc3c(CCN(C)C)cc(OC)c(OC)c3c2cc1OC | . | 0 | -7 | 58* | -54
SMILES | PERK inhibitor | GRK2 inh | eIF4H inh | PABP polyA inh | MLLE-PAM2 inh
Cc1ccccc1NC(=O)NC(N)=O | 1 | 4 | -1 | 24 | 19
CC(=O)c1c(C)[nH]c(C(=O)N(C)C(c2ccccc2)c2ccccc2)c1C | 0 | 3 | -4 | 0 | -16
CCOC(=O)C1CCCCN1S(=O)(=O)c1ccc2c(c1)CC(C)N2C(=O)C1CCC1 (stereo not given) | . | 1 | -1 | 6 | -2
CCOC(=O)SC1=N/C(=C\c2ccc(N(C)C)cc2)C(=O)S1 | 1 | 1 | 111* | 116* | -124
Cc1scc(C(=O)N/N=C/c2ccc(Cl)s2)c1C | 1 | 5 | 7 | 21 | 4
CCOC(=O)C1CCCN(C(=O)c2[nH]c(C(F)(F)F)nc2-c2ccccc2)C1 (stereo not given) | . | . | . | . | 7
COc1ccccc1NC(=O)CSc1nc(N)c(C#N)cc1C#N | 0 | 2 | 87* | -1 | -73
O=C(Nc1ccc(-n2nncc2-c2ccco2)cc1)c1cccc(F)c1 | -1 | 1 | -20 | -8 | 11
CCSc1ccc([C@@H]2[C@H]3C(=O)N(CC)C(=O)[C@H]3[C@]3(C(=O)OC)CCCCN23)cc1OC | . | 0 | . | . | 8
Cc1ccc(C2(c3noc(CN4CCC(c5ccncc5)CC4)n3)CCCC2)cc1 | -1 | 0 | -5 | 1 | 4
